Compounds with a hit are over-represented: about 21% of the library has one in this group of screens.
Cycloheximide cs = counter-screen for Shiga toxin inhibitors: cycloheximide protein synthesis inhibition; hit rate 12% among 300,000; AID 2314; cell reporter, cycloheximide protein synthesis inhibition counterscreen; max response, %; in the data active = max response mostly above about 13%, no sharp cut-off; inactive = mostly below about 14%; also: read at 38.3 µM for the half of the compounds with a filed dose
Shiga toxin inh = Shiga toxin inhibition; AID 2315; hit rate 9.2% among 290,000; Vero cells, Shiga toxin protein synthesis inhibition reporter; inhibition, % at 38.7 µM; in the data active = inhibition mostly above about 28%, no sharp cut-off; inactive = mostly below about 43%
Pf growth 48h = P. falciparum growth inhibition at 48 hours (one generation); P. falciparum luciferase growth in erythrocytes, 48 h; Potency, µM (highest dose often 28.7 µM), actives largely listed as inhibitors; hit rate 5.9% among 310,000; AID 504832; active = well fitted inhibition curve with a large enough effect; inconclusive = small, poorly fitted or top-dose-only effect, or another doubt; inactive = no such curve, though single readings can be large or run the other way
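Firefly luciferase activity from engineered P. falciparum reports growth; inhibitors lower the luminescent signal. Cultures contained 2% hematocrit erythrocytes at 0.1% final parasitemia.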
Pf growth 96h = P. falciparum growth inhibition at 96 hour, primary screen for plastid delayed-death inhibitors; Potency, µM (titrated, usually from 28.7 µM), most hits filed as inhibitors; AID 504834; hit rate 6.9% among 320,000; P. falciparum luciferase reporter growth, 96 h; active = well fitted inhibition curve with a large enough effect; inconclusive = small, poorly fitted or top-dose-only effect, or another doubt; inactive = no such curve, though single readings can be large or run the other way
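P. falciparum expressing integrated firefly luciferase, in erythrocytes at 2% hematocrit, 0.05% parasitemia, incubated with compounds 96 h at 37 C, 5% CO2. Growth inhibition read as loss of luminescence; two-generation exposure targets delayed-death apicoplast inhibitors.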
SARS PLP yeast = SARS-CoV PLP inhibition in yeast; hit rate 0.19% among 330,000; Potency, µM (highest dose often 32.9 µM), hits mostly activators; AID 485353; S. cerevisiae expressing SARS-CoV PLpro, growth rescue; also: nearly all actives have a fitted effect of over 55% in size
NS1 inh = inhibitors of influenza NS1 protein function | Potency, µM (series often up to 46.1 µM) | hit rate 0.4% among 270,000; also: actives are rising curves; nearly all actives have a fitted effect of over 50% in size
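A cell-based growth assay was used: compounds that relieve NS1-induced slow growth of budding yeast raise OD600. Assay medium was yeast nitrogen base with ammonium sulphate and -URA supplement, pH 6.0, with 2% galactose.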
Large screens that a line does not name were inactive. Unless noted, calls follow the shape of the full dose curve.

c1ccc(-c2nc3nc4ccccc4nc3n2CC2CCCO2)cc1 (stereo not drawn)	Cycloheximide cs 30
CN(C)S(=O)(=O)c1ccc(Cl)c(NC(=O)CN2CCN(Cc3ccc4c(c3)OCO4)CC2)c1	Pf growth 48h inconclusive
CCc1cc2c3c(c1)C1(C(=O)N3C(C)(C)CC2C)C(C#N)=C(N)N2C(=C1C#N)Nc1ccccc12 (stereo not drawn)	Pf growth 48h 9.3µM
COc1cc(OC)c(N(C)S(=O)(=O)c2cccc(C(=O)NC(C)C3CC4CCC3C4)c2)cc1Cl (stereo not drawn)	Pf growth 96h 2.6µM
COC(=O)c1cc(NC(=O)Cn2c(=O)oc3ccccc32)cc(C(=O)OC)c1	none
CCC(=O)N1CCc2cc(S(=O)(=O)Nc3ccccc3C)ccc21	Pf growth 96h 0.928µM
Cc1cc2c3c(c1)C1(C(=O)N3C(C)(C)CC2C)C(C#N)=C(N)Oc2cc(O)ccc21 (stereo not drawn)	Pf growth 48h 12µM (no result: Pf growth 96h)
COC(=O)c1c(NC(=S)NNC(=O)c2ccc(Cl)s2)sc(C(=O)N(C)C)c1C	none
COC(=O)C1=C(C)N(C)C(C)=C(C(=O)OC)C1c1ccc(F)c(Br)c1	Pf growth 48h 9.28µM
CCCCn1c(N)c(N(CC(C)C)C(=O)c2cccc(S(=O)(=O)N(C)c3ccccc3)c2)c(=O)[nH]c1=O	Pf growth 48h inconclusive, Pf growth 96h inconclusive (no result: Cycloheximide cs, Shiga toxin inh, NS1 inh)
Cc1cc(NC(=O)c2cc(-c3cccnc3)nc3c(C)c(C)ccc23)no1	Pf growth 48h 2.9µM
Cn1c(Cl)c(/C=N/OC(=O)c2cccc(Cl)c2)c2ccccc21	none
COc1ccc(-c2noc(CN(C)C(=O)CCN3C(=O)[C@H]4CC=CC[C@H]4C3=O)n2)cc1	Pf growth 48h inconclusive, Pf growth 96h inconclusive
CCOC(=O)N1CCN(Cc2cc(Cl)c3cccnc3c2O)CC1	Pf growth 48h 2.6µM
CSc1ccc(C2c3[nH]c4ccccc4c3CCN2C(=O)c2ccnn2C)cc1 (stereo not drawn)	Cycloheximide cs 35, Shiga toxin inh 72, Pf growth 48h inconclusive, Pf growth 96h inconclusive
Cc1ccc(O)c(C(=O)c2cc(C(=O)NCCc3ccccc3)c(=O)n(CCc3ccccc3)c2)c1	Pf growth 48h 1.85µM, Pf growth 96h 1.47µM
CC(=NNC(=O)CSc1nc2ccccc2o1)c1ccco1	none (no result: Cycloheximide cs, Shiga toxin inh, Pf growth 48h, Pf growth 96h, NS1 inh)
N[C@@H](Cc1ccc(O)cc1)C(=O)Nc1ccc2ccccc2c1	none (no result: Cycloheximide cs, Shiga toxin inh, NS1 inh)
COC(=O)c1ccc(CNC(=O)c2ccc3c(c2)OCCO3)cc1	Cycloheximide cs 19
CN(C)c1ccc(-c2cc[nH]c(=O)c2N)cc1	none (no result: Pf growth 48h, Pf growth 96h, SARS PLP yeast, NS1 inh)
Cc1cc(C)n2nc(SCC(=O)N(CC(C)C)c3c(N)n(CC(C)C)c(=O)[nH]c3=O)nc2n1	none (no result: NS1 inh)
CN(Cc1ccccc1)C(=O)CC(c1ccccc1)c1cc(Cl)ccc1O (stereo not drawn)	Pf growth 48h inconclusive, Pf growth 96h 10µM
FC(F)(Cl)c1nnc2ccc(Sc3ccccn3)nn12	Pf growth 48h inconclusive (no result: NS1 inh)
CN(C(=O)/C=C/c1ccco1)c1ccccc1C(=O)O	none (no result: NS1 inh)
CCOC(=O)CSCC(=O)N1CCC(Cc2ccccc2)CC1	none
O=C(COC(=O)c1ccc(F)cc1Cl)NC1CCCCCCC1	none (no result: Cycloheximide cs, Shiga toxin inh, Pf growth 48h, Pf growth 96h, NS1 inh)
CN(C)/C=C/C(=O)c1ccc(-n2cccc2)cc1	Cycloheximide cs 30, Shiga toxin inh 75 (no result: NS1 inh)
O=C(CSc1nnc(Nc2ccccc2)s1)NCc1cccs1	Pf growth 96h 12µM
C[C@@H]1CC=C[C@H]2[C@H]1C(=O)N(Cc1ccccc1)[C@H]2c1ccc(F)c(-c2ccc(N(C)C)cc2)c1	Pf growth 48h inconclusive, Pf growth 96h 12µM, NS1 inh inconclusive
COc1ccc(Cl)cc1NC(=O)CSc1nc(NS(=O)(=O)c2ccccc2)cc(=O)[nH]1	Pf growth 96h 8.28µM
CC(=O)Nc1ccc(S(=O)(=O)NCC(=O)OC(C)c2ccccc2Cl)cc1 (stereo not drawn)	none
COc1ccccc1NC(=O)N1CCCC(C(=O)Nc2cccc(C)c2C)C1 (stereo not drawn)	Pf growth 96h 8.28µM
CCOc1ccc2oc(C(=O)NCC3CCCO3)c(C)c2c1 (stereo not drawn)	Cycloheximide cs 46, Shiga toxin inh 88
Cc1ccc(NC(=O)N2CCc3ccccc3C2)cc1C	Cycloheximide cs 77.8, Shiga toxin inh 151.6, Pf growth 96h inconclusive
O=C(NCCCCN1CCOCC1)c1cc2ccccc2o1	none (no result: Pf growth 48h, Pf growth 96h, SARS PLP yeast, NS1 inh)
CC(C)CC(=O)NC(=S)Nc1ccc(N2CCOCC2)cc1	Cycloheximide cs 24, Shiga toxin inh 48
CCCN1C[C@H](CSC)C[C@@H]2c3cccc4[nH]cc(c34)C[C@H]21	Pf growth 48h inconclusive, Pf growth 96h 10µM
Cc1cc(Cl)ccc1NC(=S)NC1CCCC1	Cycloheximide cs 12, Shiga toxin inh 32
CCOc1ccccc1NC(=S)N1CCC(c2nc3ccccc3o2)CC1	Pf growth 96h inconclusive
CN(C)/C=C/C(=O)c1ccc([N+](=O)[O-])c(CS(=O)(=O)c2ccccc2)c1	none
Oc1c(Br)cc(Br)c2cccnc12	Pf growth 48h inconclusive, Pf growth 96h 9.5µM (no result: Cycloheximide cs, Shiga toxin inh, SARS PLP yeast, NS1 inh)
CC(CNC(=O)COC(=O)c1cccnc1Cl)c1ccccc1 (stereo not drawn)	SARS PLP yeast inconclusive (no result: Cycloheximide cs, Shiga toxin inh, NS1 inh)
Cc1ccc(NC(=S)NC(=O)C2CCCC2)cc1C	Cycloheximide cs 50, Shiga toxin inh 91, Pf growth 96h inconclusive
CC(C)(C)OC(=O)CC[C@@H](C(=O)NCCCCCCCCCCC(=O)N1CCN(C(=O)OC(C)(C)C)CC1)n1cc(CCCCCNC(=O)OC(C)(C)C)nn1	Pf growth 48h 0.37µM, Pf growth 96h 0.33µM (no result: Cycloheximide cs, Shiga toxin inh, NS1 inh)
CN(C)/C=C/C(=O)c1cccc(Cl)c1	Cycloheximide cs 17
Cc1nc2ccc(NC(=S)NC3CCCCC3)cc2nc1C	Cycloheximide cs 42, Shiga toxin inh 102, Pf growth 96h inconclusive (no result: NS1 inh)
COc1cccc(NC(=O)CN(C)CC(=O)Nc2ccc(C)cc2Cl)c1	none (no result: NS1 inh)
COc1ccc(Nc2cc(C(=O)NCc3ccccn3)c3ccccc3n2)c(OC)c1	Pf growth 96h 13µM (no result: NS1 inh)
O=c1[nH]c(O)c(N=Nc2ccc(Cl)c(S(=O)(=O)Nc3ccccc3Cl)c2)c(=O)[nH]1	none (no result: Cycloheximide cs, Shiga toxin inh, Pf growth 48h, Pf growth 96h, NS1 inh)
CCN(CC)c1ccc(C(=O)N/N=C/c2ccccc2OC(F)F)cc1	Cycloheximide cs 26, Pf growth 48h 10µM, Pf growth 96h inconclusive, SARS PLP yeast 8.9µM (no result: NS1 inh)
O=C(c1ccc(Cl)cc1)c1oc2ccccc2c1CS(=O)(=O)c1ccccc1	Pf growth 96h 10.4µM
CC1CCCCC1NC(=S)Nc1ccc(Cl)cc1Cl (stereo not drawn)	Shiga toxin inh 31, Pf growth 48h inconclusive
COC(=O)c1ccccc1NC(=O)c1ccc(F)cc1	none
CCOC(=O)N1CCN(CC(=O)Nc2ccccc2C(=O)Nc2ccccc2)CC1	none (no result: Cycloheximide cs, Shiga toxin inh, NS1 inh)
O=S(=O)(c1ccc(Br)s1)N1CCC2(CC1)OCCO2	Pf growth 96h inconclusive
CN=c1scc(C)n1/N=C/c1ccc2c(c1)OCO2	Cycloheximide cs 28, Shiga toxin inh 69
Cc1ccc(S(=O)(=O)Oc2ccc(/C=C(/NC(=O)c3ccccc3)C(=O)Nc3ccccc3)cc2)cc1	Pf growth 48h inconclusive, Pf growth 96h 9.28µM, NS1 inh inconclusive

Screening data: PubChem, National Center for Advancing Translational Sciences (NCATS)
